We go through 19 compounds from PubChem BioAssay (EPA / NIEHS).

The nature of assay [1]: Tanguay_ZF_120hpf_TR_legacy: (Legacy) Oregon State University Tanguay Lab 120 Hour Post-fertilization zebrafish Assay for Touch Response (AID 2283667). The procedure, abridged: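 Binary touch-response call at 120 hpf, analysed as gain of signal versus DMSO baseline. Wild-type 5D larvae, static exposure at 28C, 0.64% DMSO final; 5uM trimethyltin chloride as positive control.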

Read-out in assay [2]: Cytochrome P450 (CYP24A1_1), CYP24A1 (gene 1591)
Nature of the assay: LTEA_HepaRG_CYP24A1_1: Life Technologies and Expression Analysis (LTEA) Assay for Cytochrome P450 (CYP24A1_1) using HepaRG (AID 2283671; active = hit-call score of the fitted dose curve at least 0.9, where 1 is the maximum; inactive = score below 0.9). Particulars: mRNA level, 48 h; actives raise or lower the signal. The procedure, abridged: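 Readout is CYP24A1 transcript level by qRT-PCR, normalized to three housekeeping genes, with gain or loss of signal fitted against 0.5% DMSO. Human HepaRG cells received compound for 48 h at up to 100 uM.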

Assay [3] in a line: Tanguay_ZF_120hpf_ActivityScore_legacy: (Legacy) Oregon State University Tanguay Lab 120 Hour Post-fertilization zebrafish Assay Score for Activity (AID 2283742).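 As to AC50: dechorionated Tropical 5D wild-type zebrafish embryos held singly per well.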 The procedure, abridged: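 Dechorionated 5D embryos, one per well, static exposure 6–120 hpf, 28C, sealed and dark; final DMSO 0.64% (vol/vol). Brightfield binary scoring of mortality plus 18 endpoints; gain-of-signal fit versus DMSO baseline.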

Assay [4] in a line: CCTE_Padilla_ZF_144hpf_TERATOSCORE: (Legacy) CCTE's 144 Hour Post-fertilization zebrafish Assay Teratoscore, Padilla Lab (AID 2283679; active = hit-call score of the fitted dose curve at least 0.9, where 1 is the maximum; inactive = score below 0.9;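 as to AC50: zebrafish embryos with chorions exposed by immersion from 6-8 hpf to 5 dpf with daily renewal; teratogenicity score from eye scoring of death hatching and malformations at 144 hpf; higher score means more developmental defects relative to DMSO baseline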). The procedure, abridged:
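Larvae scored by eye at 144 hpf for death, hatching and malformations after a day in clean Hanks'. Before that, daily-renewed exposure at 80 uM (0.4% DMSO, 26C) from roughly 6-8 hpf through 5 dpf, 4 embryos per chemical.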

A short description of assay [5]: STM_H9_OrnithineISnorm_perc: Stemina devTOX quickPredict H9 human embryonic stem cell (hESC)-based Assay for Ornithine (ORN) Metabolite Biomarker, Normalized (AID 2283712; active = hit-call score of the fitted dose curve at least 0.9, where 1 is the maximum; inactive = score below 0.9;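 also: ornithine released into spent medium during last day measured by mass spectrometry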). The method, boiled down:
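UPLC-HRMS readout: endogenous ornithine EIC area / 13C-ORN internal standard, then % of 0.1% DMSO median. H9 hESCs (pluripotent), 72h exposure, re-dosed with fresh media q24h; last 24-h spent media, deproteinized in 40% acetonitrile.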

The nature of assay [6]: STM_H9_CystineISnorm_perc: Stemina devTOX quickPredict H9 human embryonic stem cell (hESC)-based Assay for Cystine (CYSS) Metabolite Biomarker, Normalized (AID 2283713; active = hit-call score of the fitted dose curve at least 0.9, where 1 is the maximum; inactive = score below 0.9). The procedure, abridged: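 UPLC-HRMS read-out: endogenous cystine peak area in spent medium, normalized to isotope-labeled internal standard and to median of 0.1% DMSO controls. Pluripotent H9 cells, 72h exposure, daily medium/compound replenishment; medium from last 24h sampled.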

A short description of assay [7]: STM_H9_OrnCyssISnorm_ratio: Stemina devTOX quickPredict H9 human embryonic stem cell (hESC)-based Assay for Ornithine (ORN):Cystine (CYSS) Ratio (AID 2283714). The method, boiled down: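 UPLC-HRMS of spent media: ORN/CYSS ratio of internal-standard-normalized percentages, DMSO (0.1%) baseline. Pluripotent H9 hESCs, 72h exposure, daily re-dosing with fresh media; last 24h media collected.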

Assay [8] can be described thus: CEETOX_H295R_MTT_cell_viability: Viability Assessment in the CeeTox HT-H295R MTT Assay (AID 2283718; active = hit-call score of the fitted dose curve at least 0.9, where 1 is the maximum; inactive = score below 0.9;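 as to AC50: curve fitted both ways so AC50 may mark viability loss or gain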). The method, boiled down: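 Human H295R adrenal cells, prestimulated 48 h with 10 uM forskolin, were exposed 48 h to chemicals in 0.1% DMSO. Viability was measured in the same wells by MTT (0.5 mg/ml, 4 h, 37 C), absorbance 570/650 nm, as percent of controls.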
Assay [9] has as its system Thyroperoxidase (TPO), gene 445522. Nature of the assay: CCTE_Simmons_GUA_TPO: CCTE's Guaiacol Assay for Thyroperoxidase (TPO) Inhibition, Simmons Lab (AID 2283750). The procedure, abridged:
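Porcine thyroid microsomes (25 ug) in 200mM potassium phosphate, preincubated 30 s at 37C with compound (8 concentrations, 5 nM–87.5 uM) and 35mM guaiacol; 1mM H2O2 starts reaction. Absorbance change at 450nm over first 80 s; loss of signal versus DMSO, three replicates.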

The target of assay [10] is Luciferin 4-monooxygenase (Photinus pyralis) (UniProt P08659). Nature of the assay: CCTE_Simmons_QuantiLum_inhib_2: CCTE's Firefly Luciferase Inhibition Assay, Simmons Lab (AID 2283767). The procedure, abridged:
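Cell-free QuantiLum luciferase, 5 ng/well; compounds 5 nM–87.5 uM final, 8 conc, 0.5% DMSO; 30 min, 37C, dark. Detection reagent (150 uM D-luciferin, 147 uM dATP, CoA, DTT, pH 7.8 final) injected per well, kinetic luminescence. Triplicate biological replicates.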

Inconclusive results are not listed. Active and inactive are the calls of the source. The calls were made as follows, unless noted: active = hit-call score of the fitted dose curve at least 0.9, where 1 is the maximum; inconclusive = response in the unintended direction; inactive = score below 0.9.

Luciferin 4-monooxygenase (Photinus pyralis), sequence (P08659 whole entry, looked up): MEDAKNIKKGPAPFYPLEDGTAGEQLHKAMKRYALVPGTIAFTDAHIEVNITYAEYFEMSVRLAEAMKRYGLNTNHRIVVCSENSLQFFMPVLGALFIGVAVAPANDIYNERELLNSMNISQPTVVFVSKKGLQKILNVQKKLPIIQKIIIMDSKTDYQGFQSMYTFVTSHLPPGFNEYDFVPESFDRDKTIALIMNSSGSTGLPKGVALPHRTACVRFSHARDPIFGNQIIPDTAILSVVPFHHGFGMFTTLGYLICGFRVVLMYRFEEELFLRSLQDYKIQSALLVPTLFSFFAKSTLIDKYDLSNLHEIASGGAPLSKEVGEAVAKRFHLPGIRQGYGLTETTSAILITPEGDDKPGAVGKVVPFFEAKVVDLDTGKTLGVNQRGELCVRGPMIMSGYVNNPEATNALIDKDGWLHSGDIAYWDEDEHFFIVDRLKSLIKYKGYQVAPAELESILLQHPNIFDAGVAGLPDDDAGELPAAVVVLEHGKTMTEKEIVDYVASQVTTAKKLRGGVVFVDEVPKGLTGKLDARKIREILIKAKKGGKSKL

With `CC(C)CCCCCCOC(=O)c1ccc(C(=O)OCCCCCCC(C)C)c(C(=O)OCCCCCCC(C)C)c1`, the compound was classed as inactive in assay [1], in [2] and in assay [3].
For `Clc1nc(Cl)c(Cl)c(Cl)c1Cl`, the compound was called inactive in [1] and in assay [3]. For the same compound, the AC50 in assay [4] is 8.13 µM (active).
As to `CC(C)=CCC/C(C)=C/CO`, the call in [1] and in assay [3] was inactive. In addition, the AC50 in [4] was 15.4 µM (active).
Take `COc1cccc(-c2ccc(/C=C\CN3CCCCCC3)cc2Cl)c1`: the compound was called inactive in assay [1] and in assay [8]. Besides, the AC50 in assay [4] was 2.73 µM (active); in assay [5], 3.59 µM (active); in assay [6] it was 4.11 µM (active); in [7] it was 3.97 µM (active); in assay [3], 41.8 µM (active).
Regarding `COc1ccc(/C=C/S(=O)(=O)NC(=O)c2ccc(C)cc2Cl)cc1`, the call in assay [1], in assay [4] and in [3] was inactive. For the same compound, in [8], the AC50 is 3.37 µM (active).
Turning to `CCCC(=O)OCC`, the outcome in [1] and in [3] was inactive.
Turning to `Nc1nc2ncc(CNc3ccc(C(=O)N[C@@H](CCC(=O)O)C(=O)O)cc3)nc2c(=O)[nH]1`, the compound was classed as inactive in assay [4], in assay [5], in assay [6], in [3], in assay [9] and in assay [10].
For the compound `CC(=O)c1ccc2c(c1)[C@H](NC(=O)c1ccc(F)cc1)[C@@H](O)C(C)(C)O2`, the call in [1] and in assay [3] was inactive.
Turning to `O=C(O)c1cc(N=Nc2ccc(S(=O)(=O)Nc3ccccn3)cc2)ccc1O`, the result in assay [3] was inactive.
In the case of `O=C(O)CC(O)C(=O)O` (stereo unspecified), the call in [1] and in [3] was inactive.
Take `CC(C)=CCCC(C)CCO` (stereo unspecified): the compound was called inactive in [1], in [3] and in [10].
In the case of `O=C(O)CCN(C1(C(=O)NO)CCCC1)S(=O)(=O)c1ccc(Oc2ccc(F)cc2)cc1`, the result in [1], in [3] and in assay [10] was inactive.
Regarding `COCCOc1cc2cc(C(=O)NC3CCN(C(C)C)CC3)n(CC(=O)Nc3ccc(Cl)cn3)c2cn1`, the compound was called inactive in assay [1] and in assay [3].
Take `CCNc1ccccc1`: the compound was classed as inactive in assay [1], in assay [3], in assay [9] and in assay [10].
`CCn1nc(Cc2ccccc2)cc1C1CCN(C[C@H]2C[C@H](N(C)[C@@H](C(=O)O)C(C)C)C[C@@H]2c2cccc(F)c2)CC1`: the call in assay [1], in [3] and in assay [10] was inactive.
Regarding `Cc1ccc(C)c(O)c1`, the compound was called inactive in assay [1] and in [3].
In the case of `C1N2CN3CN1CN(C2)C3`, the call in assay [1] and in assay [3] was inactive.
For `Nc1cccc(N)c1`, the compound was called inactive in assay [1] and in [3].
For `CCOCCOCCOCCO`, the compound was classed as inactive in assay [1] and in [3].
